biological target: GST-Hu-p50 (Homo sapiens, UniProt P19838 7-356); experiment: protein-binding microarray (PBM); PBM: ~300 nM protein, 6 mM HEPES pH 7.8, 80 mM KCl, 0.5 mM EDTA, 0.5 mM EGTA, 6% glycerol, 35 ng/ul poly-dIdC, 1% milk, 1 h, room temperature; Ap Aiptasia and Nv Nematostella (sea anemones) / Co Capsaspora / Aq Amphimedon (sponge) / Dm Drosophila / Hu human; RHD is the Rel homology domain; high values mean tight binding; conditions: dsDNA, one strand shown
Sequence (P19838 7-356): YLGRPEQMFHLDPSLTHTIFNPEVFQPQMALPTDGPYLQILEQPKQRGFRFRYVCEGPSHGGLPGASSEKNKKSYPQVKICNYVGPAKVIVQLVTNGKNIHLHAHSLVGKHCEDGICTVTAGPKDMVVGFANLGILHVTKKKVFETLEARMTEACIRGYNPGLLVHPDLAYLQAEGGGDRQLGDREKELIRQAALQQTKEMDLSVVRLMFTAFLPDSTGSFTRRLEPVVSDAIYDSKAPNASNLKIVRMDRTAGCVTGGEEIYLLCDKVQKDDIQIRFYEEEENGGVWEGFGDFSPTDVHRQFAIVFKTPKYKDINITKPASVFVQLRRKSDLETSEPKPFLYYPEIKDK

Row | Sequence | binding signal [z-score]
1 | CCGATTAACATCATCCGGGAAAATGATGTTAATCGGGTCTTGATTCGCTTGACGCTGCTG | 2.14
2 | CCGATTAACATCAAATCTTTCCCTGATGTTAATCGGGTCTTGATTCGCTTGACGCTGCTG | 3.68
3 | CCGATTAACATCACTTTTTCCCATGATGTTAATCGGGTCTTGATTCGCTTGACGCTGCTG | 3.04
4 | CCGATTAACATCAATCTACCCCCTGATGTTAATCGGGTCTTGATTCGCTTGACGCTGCTG | 4.39
5 | CCGATTAACATCAGGGCAGCCCCTGATGTTAATCGGGTCTTGATTCGCTTGACGCTGCTG | 4.31
6 | CCGATTAACATCAGGGGAGGTACTGATGTTAATCGGGTCTTGATTCGCTTGACGCTGCTG | 3.17
7 | CCGATTAACATCACCCGCTTTATTGATGTTAATCGGGTCTTGATTCGCTTGACGCTGCTG | 1.46
8 | CCGATTAACATCAGGGTATTCCATGATGTTAATCGGGTCTTGATTCGCTTGACGCTGCTG | 4.11
9 | CCGATTAACATCAGGAAGACCCCTGATGTTAATCGGGTCTTGATTCGCTTGACGCTGCTG | 3.37
10 | CCGATTAACATCACCCGATTCCCTGATGTTAATCGGGTCTTGATTCGCTTGACGCTGCTG | 2.39
11 | CCGATTAACATCAGGAAAAGCCCTGATGTTAATCGGGTCTTGATTCGCTTGACGCTGCTG | 2.56
12 | CCGATTAACATCACGCAACCCCCTGATGTTAATCGGGTCTTGATTCGCTTGACGCTGCTG | 5.03
13 | CCGATTAACATCAGGGAGTTACCTGATGTTAATCGGGTCTTGATTCGCTTGACGCTGCTG | 3.85
14 | CCGATTAACATCACATACTCCCCTGATGTTAATCGGGTCTTGATTCGCTTGACGCTGCTG | 3.33

Source: article PMC5700166
